Assay results published in PubChem BioAssay (Tox21).
Inconclusive results are not listed. Calls of active or inactive are those of the source. Unless noted, calls come from the whole dose curve.

Columns and labels:
[1] = qHTS assay to identify small molecule antagonists of the sonic hedgehog signaling (Shh) pathway (AID 1259369); note: nearly all actives have a fitted effect of over 45% in size; note: potency is the fitted concentration of half-maximal effect
Outline: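 NIH/3T3-derived Gli1-Luc reporter cells plated 4 h, dosed with compound, then stimulated with conditioned medium for 24 h at 37 C. Firefly luciferase luminescence read after 30 min with detection reagent at room temperature.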

[2] = target: Estrogen receptor beta (Homo sapiens) (UniProt Q92731); assay: qHTS assay to identify small molecule agonists of the estrogen receptor beta (ER-beta) signaling pathway (AID 1259377; active = well fitted activation curve with a large enough effect in the signal ratio in the repeat runs, not every such curve was filed as active; the % refers to the signal ratio)
Outline: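 Agonist mode cell assay in GripTite HEK293T cells expressing an ER-beta fusion that drives beta-lactamase from an Upstream Activator Sequence; 16 hr compound exposure at 37C, then 2 h LiveBLAzer B/G FRET substrate at room temperature, fluorescence read-out.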

[3] = target: Estrogen receptor beta (Homo sapiens) (UniProt Q92731); assay: qHTS assay to identify small molecule antagonists of the estrogen receptor beta (ER-beta) signaling pathway (AID 1259378; active = well fitted inhibition curve with a large enough effect in the signal ratio in the repeat runs, not every such curve was filed as active; the % refers to the signal ratio; note: potency is the fitted concentration of half-maximal effect)
Outline: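 ER-beta-UAS-bla HEK293T cells in 2% charcoal-stripped FBS medium treated with compound plus 1nM final 17-beta-estradiol for 16 hr at 37C. Beta-lactamase reporter read by FRET substrate fluorescence after 2 hours at room temperature.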

[4] = qHTS assay to identify small molecule agonists of the androgen receptor (AR) signaling pathway in the presence of an antagonist - cell viability counter screen (AID 1259379; active = well fitted curve in the direction sought with a large enough effect in the repeat runs; an effect the other way counts as inactive or inconclusive; note: nearly all actives have a fitted effect of over 25% in size; note: potency is the fitted concentration of half-maximal effect)
Outline: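 MDA-kb2 cells (MMTV-luciferase, AR/GR), 3,000/well, 5 h attachment, then 3.0 µM nilutamide (final) and compounds at 15 concentrations. Viability by CellTiter-Fluor fluorescence after 16 h at 37 °C, 0% CO2, in the reporter wells.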

[5] = qHTS assay to identify small molecule agonists of the estrogen receptor beta (ER-beta) signaling pathway - cell viability counter screen (AID 1259380; active = well fitted curve in the direction sought with a large enough effect in the repeat runs; an effect the other way counts as inactive or inconclusive; note: nearly all actives have a fitted effect of over 30% in size; note: potency is the fitted concentration of half-maximal effect)
Outline: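 ER-beta-UAS-bla HEK293T cells in medium with 2% charcoal-stripped FBS, pre-incubated 6 hr, then treated 16 hr at 37C. Cytotoxicity read in the same wells by CellTiter-Glo luminescence after 30 min at room temperature.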

[6] = qHTS assay to identify small molecule antagonists of the estrogen receptor beta (ER-beta) signaling pathway - cell viability counter screen (AID 1259382; active = well fitted curve in the direction sought with a large enough effect in the repeat runs; an effect the other way counts as inactive or inconclusive; note: series mostly up to about 92 µM; nearly all actives have a fitted effect of over 55% in size)
Outline: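 ER-beta-UAS-bla HEK293T cells in 2% charcoal-stripped FBS medium, treated with compound plus 1 nM 17-beta-estradiol for 16 h at 37C. Viability read by CellTiter-Glo luminescence after 30 min at room temperature in the same wells.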

[7] = target: Estrogen receptor (Homo sapiens) (UniProt P03372); assay: qHTS assay to identify small molecule agonists of the estrogen receptor alpha (ER-alpha) signaling pathway in the presence of an antagonist (AID 1259383); note: top concentration of the series differs between compounds; nearly all actives have a fitted effect of over 15% in size
Outline: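 VM7Luc4E2 cells express endogenous full-length ER-alpha with an ERE-luciferase reporter and were hormone-deprived for 5 days. Compounds at 15 concentrations were added with 10.0nM ICI-182,780 for 22hr at 37C. Luminescence was read with ONE-Glo.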

[8] = qHTS assay to identify small molecule agonists or antagonists of the thyroid stimulating hormone receptor (TSHR) signaling pathway - wild type cell line counter screen (AID 1259384)
Outline: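 Wild-type Hek293 cells, 800/well, 18 h at 37C, then compound with Ro20-1724 for 30 min RT. cAMP by HTRF (cAMP-d2/anti-cAMP cryptate), 1 h RT, fluorescence read. 15 concentrations, triplicates.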

[9] = target: Thyrotropin receptor (Homo sapiens) (UniProt P16473); assay: qHTS assay to identify small molecule antagonists of the thyroid stimulating hormone receptor (TSHR) signaling pathway (AID 1259385); note: nearly all actives have a fitted effect of over 20% in size
Outline: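 TSHR-HEK293 cells (800/well) plated 18 h, then compounds with Ro20-1724 and TSH at 1.5 ng/mL final, 30 min at room temperature. cAMP quantified by HTRF (cAMP-d2/anti-cAMP-cryptate, 1 h); 15 concentrations in triplicate.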

[10] = target: Androgen receptor (Homo sapiens) (UniProt P10275); assay: qHTS assay to identify small molecule agonists of the androgen receptor (AR) signaling pathway in the presence of an antagonist (AID 1259381); note: nearly all actives have a fitted effect of over 15% in size
Outline: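 MDA-kb2 cells carrying MMTV-luciferase (AR/GR responsive), 3,000 cells/well, co-treated with 3.0 uM nilutamide final. Compounds at 15 concentrations, 16 hr at 37C without CO2. Luciferase luminescence read after 30 min with ONE-Glo.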

Measured: Potency

Chain of Estrogen receptor (Homo sapiens) (P03372 whole entry, looked up): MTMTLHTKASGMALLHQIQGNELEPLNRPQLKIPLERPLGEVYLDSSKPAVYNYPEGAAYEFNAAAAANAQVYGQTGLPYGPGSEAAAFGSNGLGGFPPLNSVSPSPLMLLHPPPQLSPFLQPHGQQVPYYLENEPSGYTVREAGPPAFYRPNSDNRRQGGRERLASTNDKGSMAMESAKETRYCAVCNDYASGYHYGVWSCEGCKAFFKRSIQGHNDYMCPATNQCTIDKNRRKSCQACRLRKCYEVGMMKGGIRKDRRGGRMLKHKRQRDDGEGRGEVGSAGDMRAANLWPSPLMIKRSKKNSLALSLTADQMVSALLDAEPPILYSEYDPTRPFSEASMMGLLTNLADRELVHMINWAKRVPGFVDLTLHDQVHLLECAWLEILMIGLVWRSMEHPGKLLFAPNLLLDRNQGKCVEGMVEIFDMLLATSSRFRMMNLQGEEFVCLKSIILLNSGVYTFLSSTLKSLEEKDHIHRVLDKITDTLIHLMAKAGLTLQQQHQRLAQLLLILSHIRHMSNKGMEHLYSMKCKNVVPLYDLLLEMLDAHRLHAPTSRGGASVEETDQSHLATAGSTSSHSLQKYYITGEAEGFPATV
Chain of Estrogen receptor beta (Homo sapiens) (Q92731 whole entry, looked up, the tested form may be a part): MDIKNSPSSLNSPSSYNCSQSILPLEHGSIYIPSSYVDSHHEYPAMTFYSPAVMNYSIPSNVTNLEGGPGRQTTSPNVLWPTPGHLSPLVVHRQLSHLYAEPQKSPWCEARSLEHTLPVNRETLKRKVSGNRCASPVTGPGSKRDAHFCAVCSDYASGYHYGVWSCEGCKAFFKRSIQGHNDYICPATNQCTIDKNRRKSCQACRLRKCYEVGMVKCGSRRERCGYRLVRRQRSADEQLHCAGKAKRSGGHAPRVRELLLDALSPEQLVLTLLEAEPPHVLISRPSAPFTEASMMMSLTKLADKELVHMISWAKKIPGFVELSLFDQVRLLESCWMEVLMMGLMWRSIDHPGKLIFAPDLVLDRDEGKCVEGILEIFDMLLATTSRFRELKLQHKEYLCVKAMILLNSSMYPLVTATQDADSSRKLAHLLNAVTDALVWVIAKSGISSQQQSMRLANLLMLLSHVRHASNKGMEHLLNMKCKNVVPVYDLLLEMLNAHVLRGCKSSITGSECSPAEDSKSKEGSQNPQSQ
Chain of Androgen receptor (Homo sapiens) (P10275 whole entry, looked up): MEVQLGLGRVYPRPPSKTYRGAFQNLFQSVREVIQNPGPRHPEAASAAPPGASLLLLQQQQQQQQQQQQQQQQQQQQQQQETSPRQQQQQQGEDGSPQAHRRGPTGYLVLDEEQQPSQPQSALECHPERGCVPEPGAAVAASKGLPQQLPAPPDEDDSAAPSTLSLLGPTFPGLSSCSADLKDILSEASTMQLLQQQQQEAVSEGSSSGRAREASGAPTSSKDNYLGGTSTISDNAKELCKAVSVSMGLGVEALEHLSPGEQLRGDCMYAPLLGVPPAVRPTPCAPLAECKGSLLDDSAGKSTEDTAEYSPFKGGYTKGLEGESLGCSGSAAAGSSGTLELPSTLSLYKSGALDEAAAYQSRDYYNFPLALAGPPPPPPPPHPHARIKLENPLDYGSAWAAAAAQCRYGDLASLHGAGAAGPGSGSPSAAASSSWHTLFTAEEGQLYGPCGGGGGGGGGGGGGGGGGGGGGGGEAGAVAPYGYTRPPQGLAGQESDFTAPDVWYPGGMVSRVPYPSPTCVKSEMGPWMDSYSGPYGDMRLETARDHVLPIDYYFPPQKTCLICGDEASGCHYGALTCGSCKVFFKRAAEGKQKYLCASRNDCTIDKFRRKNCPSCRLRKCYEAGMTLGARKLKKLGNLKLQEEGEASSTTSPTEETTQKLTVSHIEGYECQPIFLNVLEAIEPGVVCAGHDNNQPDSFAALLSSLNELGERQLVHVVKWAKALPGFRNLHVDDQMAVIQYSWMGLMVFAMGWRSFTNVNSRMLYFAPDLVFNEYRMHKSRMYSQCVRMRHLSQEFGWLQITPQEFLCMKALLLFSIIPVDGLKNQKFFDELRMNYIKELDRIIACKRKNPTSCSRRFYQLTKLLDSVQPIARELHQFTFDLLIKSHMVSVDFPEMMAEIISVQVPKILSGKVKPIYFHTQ
Chain of Thyrotropin receptor (Homo sapiens) (P16473 whole entry, looked up): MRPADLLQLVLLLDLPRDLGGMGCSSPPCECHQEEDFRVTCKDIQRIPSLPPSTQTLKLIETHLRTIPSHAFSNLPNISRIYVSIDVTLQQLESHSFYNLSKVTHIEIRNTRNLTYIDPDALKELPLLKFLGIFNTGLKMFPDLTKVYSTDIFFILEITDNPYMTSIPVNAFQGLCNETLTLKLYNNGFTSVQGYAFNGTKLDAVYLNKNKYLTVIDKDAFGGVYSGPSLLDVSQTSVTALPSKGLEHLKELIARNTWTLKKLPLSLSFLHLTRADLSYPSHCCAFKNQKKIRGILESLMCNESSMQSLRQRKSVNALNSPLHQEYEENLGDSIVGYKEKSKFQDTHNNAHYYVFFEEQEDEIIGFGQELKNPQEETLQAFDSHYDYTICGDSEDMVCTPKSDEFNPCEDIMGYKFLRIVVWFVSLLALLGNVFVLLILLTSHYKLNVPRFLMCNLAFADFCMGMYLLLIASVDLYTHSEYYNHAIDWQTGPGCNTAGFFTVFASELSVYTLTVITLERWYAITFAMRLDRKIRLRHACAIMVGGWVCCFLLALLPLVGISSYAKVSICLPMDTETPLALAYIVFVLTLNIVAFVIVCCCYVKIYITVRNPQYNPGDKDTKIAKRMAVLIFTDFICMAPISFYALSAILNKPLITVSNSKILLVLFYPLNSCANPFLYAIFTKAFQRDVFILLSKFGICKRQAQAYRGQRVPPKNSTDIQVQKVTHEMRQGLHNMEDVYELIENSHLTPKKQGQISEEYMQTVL

COC(=O)C(Br)CBr (stereo not given)
not listed: [8] | [9] | [10]
inactive: all other assays above

CCCCCCC#N
not listed: [10]
inactive: all other assays above

CCO[C@H]1O[C@@H]2OC3(C)CC[C@H]4[C@H](C)CC[C@@H]([C@H]1C)[C@@]24OO3
not listed: [6] | [8] | [9]
inactive: all other assays above

N#C/C(N)=C(/N)C#N
not listed: [10]
inactive: all other assays above

O=C(O)COc1ccc(Cl)cc1
not listed: [10]
inactive: all other assays above

CCCCN=C=O
inactive: [1] | [2] | [3] | [4] | [5] | [6]

Cc1ccc2ccccc2c1
not listed: [8] | [9]
inactive: all other assays above

Cn1sc(Cl)cc1=O
not listed: [10]
inactive: all other assays above

C=C(C#N)CCC#N
not listed: [10]
inactive: all other assays above

ClCC(Br)CBr (stereo not given)
not listed: [9] | [10]
inactive: all other assays above

O=C1CN=C(c2ccccc2)c2cc(Cl)ccc2N1CC1CC1
inactive: [2] | [4] | [5] | [6]
active: [1] 51 µM | [3] 28.7 µM

COc1cc(CC(C)N)cc2c1OCO2 (stereo not given)
not listed: [9] | [10]
inactive: all other assays above

CCCCC(O)(Cn1cncn1)c1ccc(Cl)cc1Cl (stereo not given)
active: [1] 19.3 µM | [3] 48.5 µM | [5] 68.5 µM
not listed: [6] | [9]
inactive: all other assays above

CC(=O)CCC(C)=O
not listed: [9] | [10]
inactive: all other assays above

Clc1cccc(SC2CCNCC2)n1
active: [1] 26.6 µM
not listed: [9] | [10]
inactive: all other assays above

CCCCCCCCCC(=O)O[C@H]1CC[C@H]2[C@@H]3CCC4=CC(=O)CC[C@@H]4[C@H]3CC[C@]12C
not listed: [8] | [9] | [10]
inactive: all other assays above

c1ccc(C2CC2)c(OCC2=NCCN2)c1
not listed: [6] | [8] | [9]
inactive: all other assays above

CCC(Cl)CCl (stereo not given)
not listed: [10]
inactive: all other assays above

O=[Se]=O
active: [4] 9.62 µM
not listed: [10]
inactive: all other assays above

Brc1ccccc1
not listed: [8] | [9]
inactive: all other assays above

CC(C)(CCl)C(=O)Cl
active: [1] 12.2 µM
inactive: [2] | [3] | [4] | [5]

CCBr
not listed: [10]
inactive: all other assays above

O=C(CBr)Nc1ccc(Cl)cc1C(=O)c1ccccc1F
inactive: all assays above

ClCc1cccc(Cl)c1
not listed: [6]
inactive: all other assays above

NC(=O)CI
not listed: [9] | [10]
inactive: all other assays above

CC(=O)C(C)(C)C
not listed: [10]
inactive: all other assays above

CC1(C)[C@H](C=C(Cl)Cl)[C@@H]1C(=O)O[C@@H](C#N)c1cccc(Oc2ccccc2)c1
not listed: [10]
inactive: all other assays above

c1ccoc1
not listed: [10]
inactive: all other assays above

[O-][Cl+]O
not listed: [8] | [9] | [10]
inactive: all other assays above

C[C@@H]1CC[C@H]2[C@@H](C)C(=O)O[C@@H]3O[C@@]4(C)CC[C@@H]1[C@]32OO4
not listed: [6] | [7] | [9]
inactive: all other assays above

COC(C)(C)CCC[C@H](C)C/C=C/C(C)=C/C(=O)OC(C)C
not listed: [7] | [9]
inactive: all other assays above

CC(=O)[C@H]1CC[C@H]2[C@@H]3CC[C@H]4C[C@](C)(O)CC[C@]4(C)[C@H]3CC[C@]12C
active: [3] 2.11 µM
not listed: [9] | [10]
inactive: all other assays above

COc1cc(Cl)c(OC)cc1Cl
not listed: [8] | [9] | [10]
inactive: all other assays above

Cc1cc(=O)[nH]o1
inactive: all assays above

CO/C=C(/C(=O)OC)c1ccccc1COc1cccc(C(F)(F)F)n1
inactive: [2] | [6] | [7] | [8]
active: [1] 0.544 µM | [3] 3.85 µM | [4] 5.44 µM | [5] 4.85 µM

Clc1cc(C(Cl)(Cl)Cl)cnc1Cl
active: [4] 24.3 µM
not listed: [5] | [8] | [10]
inactive: all other assays above

C#CCOC(C(=O)OCCN(C)C)(c1ccccc1)c1ccccc1
not listed: [7] | [8] | [10]
inactive: all other assays above

CCC(Br)(CC)C(=O)NC(N)=O
inactive: [1] | [2] | [3] | [4] | [5] | [8]

ClCc1ccccc1
not listed: [5] | [10]
inactive: all other assays above

O=[N+]([O-])c1ccccc1CCl
not listed: [8] | [10]
inactive: all other assays above

CCCCCC[N+](=O)[O-]
not listed: [5] | [7]
inactive: all other assays above

Nc1nc(N)nc(N)n1
inactive: [1] | [2] | [3] | [4] | [6] | [8]

O=C(O)CC(Cl)C(=O)O (stereo not given)
not listed: [7] | [10]
inactive: all other assays above

ClCCCCBr
not listed: [6] | [7] | [10]
inactive: all other assays above

CN1C(=O)NC(=O)C(C)(C2=CCCCC2)C1=O (stereo not given)
inactive: [1] | [2] | [3] | [4] | [5] | [9]

C=CC(=O)OC(C)(C)C
not listed: [7] | [8] | [10]
inactive: all other assays above

CCOP(O)OCC
not listed: [7] | [10]
inactive: all other assays above

Cc1ccc(N)cc1C
not listed: [5] | [9] | [10]
inactive: all other assays above

CCOP(=S)(OCC)SCSCC
not listed: [5] | [8] | [10]
inactive: all other assays above

CC(C)N(CCC(C(N)=O)(c1ccccc1)c1ccccn1)C(C)C (stereo not given)
not listed: [7] | [8] | [10]
inactive: all other assays above

CCCCCCCCOC(=O)c1ccc(C(=O)OCCCCCCCC)c(C(=O)OCCCCCCCC)c1
inactive: [1] | [2] | [3] | [4] | [6] | [8]

C=CC(=O)OC
not listed: [7] | [8] | [10]
inactive: all other assays above

Cc1ccccc1CCl
inactive: [1] | [2] | [3] | [4] | [6]

Nc1nc(=S)[nH][nH]1
not listed: [8] | [10]
inactive: all other assays above

CC1C(=O)C[C@]2(C(C)C)C[C@H]12 (stereo not given in full)
not listed: [7] | [8] | [10]
inactive: all other assays above

COC(N)=O
inactive: [1] | [2] | [3] | [4] | [6] | [7]

c1ccc(CN2CCNCC2)cc1
not listed: [7] | [9] | [10]
inactive: all other assays above
